PfHsp90 set2 = reduces growth (ATP signal) of yeast expressing P. falciparum Hsp90; S. cerevisiae expressing PfHsp90, BacTiter-Glo ATP, 48 h; yeast lacking PDR1 and PDR3 efflux regulators; inhibition, % at 9.4 µM; 310,000 compounds, 0.32% hits; AID 504621;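 active = every replicate shows inhibition above about 80%, whatever the replicate mean, limit read from the data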;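 note: 0% = DMSO neutral controls and 100% = 20 µM radicicol positive controls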
esBAF inh = SWI/SNF esBAF complex inhibition; mouse ES cells, Bmi1-luciferase knock-in reporter, 24 h; 100% = twice the neutral-well signal; reporter increase, % at 12.5 µM; 350,000 compounds, 2% hits; AID 602393; in the data active = activation above about 40%;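 note: 0% = median of the plate's neutral control wells and 100% = double that signal; a rise in the Bmi1 reporter signal indicates esBAF inhibition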
Vif imaging = inhibitors of HIV Vif; AID 602346; 340,000 compounds, 0.35% hits; inhibition, % at 7.49 µM; HEK293T cells, Vif self-association by quenched fluorescence, imaging, 24 h; in the data active = inhibition above about 50%, passing the limit was not always enough
Wnt bcat act = activates Wnt/beta-catenin signaling in a reporter cell assay | activator, plate reader | activation, % at 9.35 µM | 300,000 compounds, 1.2% hits | AID 743398; in the data active = activation above about 30%, passing the limit was not always enough;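 note: 0% = neutral control wells and 100% = positive control wells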
Glyco luc inh = blocks N-linked glycosylation in D54 reporter cells. D54 ERlucT glycosylation luciferase reporter, 24 h; percent of 100 nM tunicamycin response. reporter increase, % at 12.5 µM. 360,000 compounds, 0.23% hits. AID 588692;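 active = mean luciferase reporter signal, scaled so untreated is 0 and the glycosylation-blocking control 100, at or above a set limit in every replicate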;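 note: luciferase carries N-glycosylation sites so blocking glycosylation raises the light; 0% = median of neutral control wells and 100% = median of 100 nM tunicamycin wells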
MITF act = MITF TRPM1 promoter activation in melanoma cells; 300,000 compounds, 0.75% hits; AID 588334; SK-MEL-5 TRPM1-promoter luciferase, 24 h; % of positive control, neutral wells = 0; activation, % at 12.5 µM;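 active = mean activation of at least 80% with every replicate also reaching 80%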;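 note: 0% = neutral control wells and 100% = parthenolide positive control wells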
Numbers without * were called inactive; i = inactive; ? = inconclusive; / = no result shown. The list is not random: actives were taken first. Their share in the collection is about 3%.

SMILES	PfHsp90 set2	esBAF inh	Vif imaging	Wnt bcat act	Glyco luc inh	MITF act
O=C(O)c1ccc(N=Nc2c(O)[nH]c3ccc(Br)cc23)cc1	10	80*	5	19	11	46
COC(=O)c1cn(NC(=O)/C=C/c2cc(OC)ccc2OC)c(=O)c2ccccc12	-4	-7	-18	-6	4	-4
COc1cc2ccccc2cc1C(=O)NC1CCCC1	0	96*	5	5	-1	12
COc1cccc(-c2nc3n(n2)CCc2ccccc2-3)c1	/	36	-16	64*	-7	/
COc1cccc(NC(=O)CN(C)C(=O)CCNC(=O)c2ccc(Br)cc2)c1	-7	/	4	0	0	2
Clc1ccc(C2=Nn3c(nnc3-c3cc(-c4ccccc4)n[nH]3)SC2)cc1	-9	9	/	/	?	21
CCN=c1scc(-c2ccc(F)cc2)n1/N=C/c1ccccn1	16	/	4	17	-11	91*
C=CCN1N=C(/C=C/c2ccc(OC)cc2)CCC1=O	-48	?	10	8	0	68
Cc1ccc(-n2cc(CNCCCn3ccnc3C)c(-c3ccc(F)cc3)n2)cc1	/	-9	-2	0	-5	-70
Nc1ncnc2c1ncn2C1OC(C(=O)NC2CC2)C(O)C1O (stereo not given)	15	-2	160*	0	5	-3
COc1nc(-c2ccc(C)cc2)ccc1-c1noc(-c2ccco2)n1	-65	9	15	/	3	37
Clc1ccc(CSc2nnc(CNc3cccc(Cl)c3)o2)cc1	-40	/	-5	/	0	-10
O=C(Nc1ccc2c(c1)OCO2)Nc1ccccn1	0	/	-5	55*	-5	62
COc1ccc2c(n1)Sc1nc3ccccc3nc1N2	89*	23	i	40*	2	-8
O=C(Nc1ccccn1)c1ccc(Cl)c(S(=O)(=O)N2CCCC2)c1	15	56*	/	3	2	41
O=C(/C=C/c1ccco1)Nc1nnc(-c2ccco2)s1	-19	/	0	-1	35*	/
COc1cc(-c2ccccc2)nc(N)n1	8	/	1	14	2	47
COC(=O)NCCOc1cc(C)ccc1C	3	-2	2	-1	4	-6
COc1cccc(C(C)(O)c2nc(-c3ccccc3OC)cs2)c1 (stereo not given)	/	1	57*	-3	0	/
Cc1ccc2nc(NC(=O)C3CC3C)sc2c1 (stereo not given)	-6	72*	-39	28	-4	49
CC(C)Nc1ccc(C(CC(N)=O)NC(=O)Cc2ccc(Cl)cc2)cc1[N+](=O)[O-] (stereo not given)	5	-11	/	-4	41*	47
O=C(c1cc(=O)c2cc(Cl)ccc2o1)N1CCN(Cc2ccccc2)CC1	16	-1	-3	-2	2	10
O=C(C[C@@H]1CC[C@H]2[C@@H](COC[C@@H](O)CN2S(=O)(=O)c2ccc(Cl)cc2)O1)NCC1CCCCC1	/	0	/	/	/	/
Cc1cccc(/C(N)=N/OC(=O)c2cccs2)c1	-14	-39	/	58*	-12	8
Cc1ccc(C)c(N=Nc2ccc(O)c3ncccc23)c1	2	/	4	-9	-17	-62
SMILES	PfHsp90 set2	esBAF inh	Vif imaging	Wnt bcat act	Glyco luc inh	MITF act
CC(SC1=NCCS1)C(=O)Nc1nnc(-c2ccc(Cl)cc2)s1 (stereo not given)	-25	43*	/	6	-4	46
Cc1[nH]nc2c1C(c1ccc(-c3ccccc3C#N)o1)C(C#N)=C(N)O2 (stereo not given)	-1	-2	-2	/	25*	10
CCOC(=O)c1sc(S(C)(=O)=O)c2c1CCc1conc1-2	/	/	1	55*	0	/
O=C(c1ccccc1)c1ccccc1	-19	0	6	-2	-1	16
COc1ccc(S(=O)(=O)N2CCCCCC2)cc1C(=O)N(C)Cc1ccco1	/	-2	-4	2	-1	6
CCOC(=O)N1CCC(n2c(SCC(=O)NCc3ccco3)nc3ccsc3c2=O)CC1	16	/	-9	/	-1	-12
COCCNc1ncnc2c1ncn2[C@H]1CN(Cc2ccc3c(c2)OCO3)C[C@@H](CO)O1	/	6	1	-4	1	/
Cc1noc(C)c1CSc1nc2ccccc2[nH]1	5	-8	2	-2	3	4
O=C1CN(C(=O)c2c(F)cccc2F)C(c2ccccc2)c2cc(Br)ccc2N1 (stereo not given)	-6	-5	-4	1	-2	8
N#CCSc1ccc2nc(-c3ccccc3)cn2n1	3	51*	-6	25	0	70
CCCCCCCCCCOC(=O)Cn1c(COc2ccccc2)[n+](C)c2ccccc21	-2	-13	-21	-4	8	-8
COc1cccc2sc(Nc3nnc(-c4ccc(F)cc4)o3)nc12	-59	23	/	-7	7	-14
CCOc1ccc(N(CC(=O)NCc2ccco2)C(=O)CCC(=O)Nc2ccccn2)cc1	-8	0	-13	0	1	-5
COc1cccc(-c2cc(C(=O)NCc3cccs3)no2)c1	-28	72*	-2	3	0	134*
CCCC(=O)N1C[C@H]2[C@@H](c3ccccc31)[C@@H](CO)N2C(=O)CC1CC1	/	5	/	/	/	/
COc1cc(/C=N/Nc2ccccn2)ccc1OCC(C)C	2	?	2	7	9	90*
O=C(Nc1ccc(OCc2ccccc2)cc1)c1ccccc1	-2	/	-11	-6	-2	50
CCCOC(=O)c1ccc(NC(=O)c2cnccn2)cc1	-6	59*	-9	/	0	64
COc1ccc(NC(=S)Nc2ccccn2)cc1	-10	58*	-1	36*	-1	?
O=C(CCSCc1ccccc1F)NCCc1ccccc1	-18	5	-11	38*	2	6
CC1CCN(c2oc(-c3ccccc3Cl)nc2C#N)CC1	4	53*	?	15	1	94*
Fc1ccccc1CSCc1nc2ccccc2[nH]1	-28	64*	-7	2	-1	90*
COCCn1c(COc2ccc(C)cc2)nc2ccccc21	10	64*	-7	0	-2	34
O/N=C/c1ccnc(SCc2ccc(Cl)cc2)n1	-4	/	-6	1	-2	50
N#Cc1ccccc1S(=O)(=O)NC(=O)[C@H]1O[C@@H](n2cnc3c(N)ncnc32)[C@H](O)[C@@H]1O	/	-2	0	-4	-2	/
C/C=C/c1ccc([C@H]2[C@@H](CO)N3CCCCN(C)C[C@H]23)cc1	/	-5	/	/	/	/

Screening results deposited in PubChem by Broad Institute.
